Source: PubChem
Sampled rows, rich in hits. Any-hit rate of the full collection: about 11%.
NPR1 antag: antagonists of human natriuretic peptide receptor Npr1; 1.6% of 76,000 active; Potency, µM (doses to about 46.3 µM), without a hit: top-dose activity change, negative = inhibition, hits mostly inhibitors; P16066; AID 1347048; HEK293 hNpr1 GloSensor cGMP, ANP-stimulated luminescence; calls by dose curve; further: on the % scale 0 is the no-effect control and ±100 the full control effect; nearly all actives have a fitted effect of over 60% in size
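Compound pre-incubated 30 min at room temperature on GloSensor-loaded HEK293 cells stably carrying hNpr1 and the pGS-40F cGMP biosensor. Stimulation uses hNppA at 0.1 nM final; luminescence is taken at baseline and 20 min post-agonist.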
NIH3T3 tox: kills NIH 3T3 cells; NIH 3T3 viability, CellTiter-Glo ATP luminescence, 48-72 h; Potency, µM (top dose mostly 96.7 µM), inactives show at the highest dose activity change, negative = cytotoxicity, hits mostly inhibitors; 4.3% of 94,000 active; AID 1345082; further: on the % scale 0 is the no-effect control and ±100 the full control effect; nearly all actives have a fitted effect of over 55% in size
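Mouse fibroblast NIH 3T3 cells, 400 per well, received compound via pintool and were incubated for 48 or 72 hr prior to CellTiter-Glo ATP luminescence measurement.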
FLuc inh-1: Photinus pyralis luciferase inhibition. purified P. pyralis luciferase, luminescence, biochemical. Potency, µM (titrated, usually from 115 µM), most hits filed as inhibitors. 2.5% of 76,000 active; further: on the % scale 0 is the no-effect control and ±100 the full control effect; nearly all actives have a fitted effect of over 65% in size
Target sequence (P08659 whole entry, looked up): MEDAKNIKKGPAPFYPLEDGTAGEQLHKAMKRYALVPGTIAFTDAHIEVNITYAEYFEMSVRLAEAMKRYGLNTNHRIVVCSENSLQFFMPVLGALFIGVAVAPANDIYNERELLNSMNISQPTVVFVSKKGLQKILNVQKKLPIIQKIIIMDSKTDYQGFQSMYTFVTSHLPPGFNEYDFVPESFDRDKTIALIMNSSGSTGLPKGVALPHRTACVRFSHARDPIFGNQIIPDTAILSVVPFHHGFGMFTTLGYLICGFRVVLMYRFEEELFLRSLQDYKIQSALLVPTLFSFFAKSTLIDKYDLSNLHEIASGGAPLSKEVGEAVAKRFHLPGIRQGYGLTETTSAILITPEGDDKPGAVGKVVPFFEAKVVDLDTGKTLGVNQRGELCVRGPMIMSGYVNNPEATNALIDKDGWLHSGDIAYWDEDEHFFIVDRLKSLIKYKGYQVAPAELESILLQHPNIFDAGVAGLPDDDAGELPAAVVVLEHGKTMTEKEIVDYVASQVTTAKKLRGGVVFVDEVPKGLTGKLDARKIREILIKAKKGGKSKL
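Biochemical qHTS: compound (6-point titration) added to 10uM D-luciferin plus 10uM ATP in Tris acetate pH 7.5 buffer with Mg, Tween-20 and BSA, then purified enzyme at 10nM; light output imaged.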
HEK cytotox: HEK 293 cell cytotoxicity; HEK 293 viability, ATP luminescence (CellTiter-Glo), 48-72 h; Potency, µM (highest dose often 115 µM), for inactives: at the highest dose activity change, negative = cytotoxicity, hits mostly inhibitors; 6.6% of 94,000 active; AID 1345083; further: on the % scale 0 is the no-effect control and ±100 the full control effect; nearly all actives have a fitted effect of over 60% in size
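Luminescence from cellular ATP, measured with CellTiter-Glo, indicates HEK 293 viability. Cells plated at 250 cells/well are treated with compound for 48 or 72 hr at 37 degree Celsius before reagent addition.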
FLuc SDR no ATP: stabilizes firefly luciferase without ATP; Potency, µM (series often up to 32.7 µM), for the others: at the top dose activation (signal gain), usual class: activators; shares compounds with FLuc inh-1; Purified FLuc-C-HiBiT, Nano-Glo HiBiT luminescence, no ATP; 7.8% of 1,300 active; further: nearly all actives have a fitted effect of over 55% in size
FLuc SDR ATP: firefly luciferase binding stabilization, ATP added; AID 1963319; Potency, µM (top dose mostly 32.7 µM), inactives show at the top dose activation (gain of signal), usual class: activators; purified FLuc-C-HiBiT + ATP, HiBiT complementation luminescence; shares compounds with FLuc inh-1; 8.7% of 1,300 active;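 further: signal reports ligand binding via conformational change of the enzyme rather than luciferase catalysis; % of control where 0% means no effect; nearly all actives have a fitted effect of over 55% in size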
FLuc inh-2: inhibitors of firefly luciferase enzymatic activity; shares compounds with FLuc inh-1; purified FLuc-C-HiBiT enzyme, luciferin luminescence; Potency, µM (series often up to 32.7 µM), inactives show at the top dose activity change, negative = inhibition, usual class: inhibitors; 42% of 1,300 active; AID 1963320; further: on the % scale 0 is the no-effect control and ±100 the full control effect; nearly all actives have a fitted effect of over 70% in size
The depositor's hits bear a star; i = inactive; ? = inconclusive; · = no result shown; [ ] = another dose, or the depositor's remark. Unless noted, the call rests on the fitted dose curve; in most records, active means well fitted curve in the direction sought with a large enough effect; inconclusive means small, poorly fitted or top-dose-only effect, or another doubt; inactive means no such curve, though single readings can be large; an effect the other way counts as inactive or inconclusive. Potency means the concentration at half of the fitted maximal effect.

SMILES	NPR1 antag	NIH3T3 tox	FLuc inh-1	HEK cytotox	FLuc SDR no ATP	FLuc SDR ATP	FLuc inh-2
CC1CCC(NC(=O)C2CCN(C(=O)c3ncn4c3COC(c3ccccc3)C4)CC2)CC1 (stereo not given)	0.0%	i	2.82µM*	3.6%	11.8%	3.13µM*	2.48µM*
Cc1ccc(C(=O)Nc2ccc3oc(-c4cccnc4)nc3c2)c(Cl)c1	·	·	·	·	16.9%	14.5%	?
Cc1ccc(-c2cc3c(=O)n(CCNC(=O)c4cccc5[nH]ccc45)ccn3n2)cc1C	-15.5%	31.6µM*	5.62µM*	35.5µM*	22.9%	15.2%	7.85µM*
Cc1noc(C)c1CN1CCc2nc(C(=O)Nc3ccccc3)oc2CC1	17.8µM*	?	11.2µM*	?	20.0%[49.3 µM]	15.6%[49.3 µM]	-15.4%[49.3 µM]
Cc1cn2nc(C(=O)Nc3ccc4c(c3)OCCO4)cc2c(N(C)Cc2ccccc2)n1	-0.9%	?	10µM*	-23.6%	23.6%	19.7%	?
O=C(Nc1cccc(-c2ccc(F)cc2)c1)C1CCCN(C(=O)c2cccnc2)C1 (stereo not given)	-15.1%	?	i	?	·	·	·
Cc1ccc(OCC(=O)N2CC(Oc3ccc(-c4noc(-c5ccccc5)n4)cc3)C2)cc1	·	-29.1%	·	-2.0%	·	·	·
COc1ccc(NC(=O)Nc2ccc(C)n(CC(=O)O)c2=O)cc1	-3.8%	i	3.98µM*	12.1%	11.1µM*	?	9.89µM*
Nc1nc(N2CCC3(CC2)NC(=O)CC3C(=O)O)c2[nH]cnc2n1 (stereo not given)	1.7%	-3.4%	i	i	12.9%	9.4%	3.9%
COc1ccc(C)cc1NC(=O)c1ccc2c(Cl)c3c(nc2c1)CCC3	·	·	·	·	22.5%	15.5%	?
Cc1ccc(NC(=O)C2CCN(C(=O)c3ncn4c3COC(c3ccccc3)C4)CC2)cc1 (stereo not given)	-23.1%	-9.4%	2µM*	9.0%	11.6%	1.57µM*	1.76µM*
Cc1ccc(C(=O)N2CCn3c(nn(-c4ccc(F)cc4)c3=O)C2)cc1	3.7%	-27.4%	i	-20.2%	·	·	·
CCn1ncc(NC(=O)Cn2ncc3cc(-c4ccc(N(C)C)cc4)ccc32)n1	?	?	0.251µM*	?	?	?	0.785µM*
CCn1nc(CC(C)C)cc1C(=O)N(C)C1CCCN(C2Cc3ccccc3C2)C1 (stereo not given)	0.5%	?	i	?	·	·	·
Cc1cccc(NC(=O)CN2C(=O)NC(c3ccc(Cl)cc3)C3=C2COC3=O)c1C (stereo not given)	-15.2%	?	i	?	·	·	·
O=C(Nc1cccnc1)c1nc2c(o1)CCN(Cc1cccc(O)c1)CC2	?	-16.0%[138 µM]	3.98µM*	?	21.1%[49.3 µM]	16.4%[49.3 µM]	?
O=C(NCCCn1nnc2ccccc21)C1CC(=O)N(Cc2ccccn2)C1 (stereo not given)	3.2%	2.0%	i	i	·	·	·
O=C(NCCc1cnc[nH]1)c1ccc2nc(-c3ccc(F)cc3)cn2c1	-7.8%	?	10µM*	?	16.6%	15.2%	?
COc1ccc(Cn2c(C3CCN(C(=O)c4cc(C)cc(C)c4)CC3)n[nH]c2=O)cc1	-1.3%	-21.7%	i	-1.9%	·	·	·
O=C(Nc1cnc(-c2ccccc2)nc1)C1CCCCC1	?	i	1µM*	-9.3%	?	?	1.97µM*
CCOc1ccccc1C(=O)NC1CCCN(c2cc(-c3ccc(F)cc3)[nH]n2)C1 (stereo not given)	-19.1%	31.6µM*	i	39.8µM*	·	·	·
CSc1ccc(CNC(=O)C2CCN(C(=O)c3ncn4c3COC(c3ccccc3)C4)CC2)cc1 (stereo not given)	-18.6%	i	12.6µM*	8.9%	16.2%	?	?
COc1cc(OC)cc(C(=O)Nc2cc(-c3nc4ccccc4s3)ccc2OC)c1	·	·	·	·	13.4%	8.1%	-13.2%
CC#CCn1cc2c3c(cccc31)[C@H](CC(C)C)N[C@H](C(=O)NCc1cccs1)C2	-14.6%[70.6 µM]	?	i	70.8µM*	·	·	·
CCC(=O)N1Cc2ccccc2CC2(CCN(CC3CCNCC3)CC2)C1	·	4.9%	·	-9.6%	·	·	·
SMILES	NPR1 antag	NIH3T3 tox	FLuc inh-1	HEK cytotox	FLuc SDR no ATP	FLuc SDR ATP	FLuc inh-2
CC(C)c1nc2n(n1)CCN(C(=O)c1ccc(Cl)cc1)C2	·	i	·	i	·	·	·
COc1ccc(-c2nc3ccccc3s2)cc1NC(=O)c1ccc(C#N)cc1F	·	·	·	·	12.5%	9.0%	-0.8%
Cc1nn(-c2ccc(C(C)(C)C)cc2)c(C)c1[C@@H]1C=C[C@@H](NC(=O)CCCC(=O)O)C1	-10.8%[70.6 µM]	?	22.4µM*	-23.5%[172 µM]	24.7%[49.3 µM]	?	?
O=C(CC1CCCC1)NCC1CCC(=O)N(Cc2ccccc2)CC1 (stereo not given)	·	-23.2%	·	?	·	·	·
COc1ccc(CN2CCC3(Cc4ccccc4CNC3=O)C2)c(O)c1 (stereo not given)	·	-14.9%	·	?	·	·	·
COc1cncc(N2CC3(COCC(=O)N(Cc4cccc(OC(F)(F)F)c4)C3)C2)c1	-2.2%[70.6 µM]	?	i	?	·	·	·
O=C(C1CCCN1C(=O)c1ccc(F)cc1)N1CCC(c2nc3ccncc3[nH]2)C1 (stereo not given)	·	-12.1%	·	i	·	·	·
COc1cccc(CN2CCc3nc(C(=O)Nc4nc(C)cs4)oc3CC2)c1	-20.4%[70.6 µM]	?	7.08µM*	?	?	17.1%[49.3 µM]	?
COc1ccc(-n2c(=O)c3c(n2Cc2ccccc2)CN(C(=O)c2cccc(O)c2)CC3)cc1	3.5%	?	i	-4.0%	·	·	·
COc1cc(C(=O)Nc2cc(C)c(O)c(-c3nc4ccccc4s3)c2)cc(OC)c1OC	·	·	·	·	15.0%	9.7%	-6.9%
O=C(C1CCc2nnc(C3CCN([S+](=O)([O-])c4ccccc4Cl)CC3)n21)N1CCOCC1 (stereo not given)	·	-26.0%	·	-24.2%	·	·	·
COc1ccc(-c2cccc(C(=O)N3CCN(C(=O)NC4CCCC4)CC3)c2)nn1	·	-8.4%	·	4.2%	·	·	·
COc1ccccc1CN1CCc2nc(C(=O)Nc3ccccc3)oc2CC1	?	?	4.47µM*	?	17.2%[49.3 µM]	13.5%[49.3 µM]	?
